Tests used:
Test in all cases: log2 ratio of Biotin-Ahx-Ub-VS probe labelling (fragment/DMSO); higher = less target engagement (more negative = stronger competition), active = hit call of the paper (q ≤ 0.05, log2 ratio ≤ -1)
Details in all cases: compound concentration: 200 uM; treatment time: 3 h
USP19 = biological target: T1, USP19 (UniProt O94966)
T1 sequence (whole entry): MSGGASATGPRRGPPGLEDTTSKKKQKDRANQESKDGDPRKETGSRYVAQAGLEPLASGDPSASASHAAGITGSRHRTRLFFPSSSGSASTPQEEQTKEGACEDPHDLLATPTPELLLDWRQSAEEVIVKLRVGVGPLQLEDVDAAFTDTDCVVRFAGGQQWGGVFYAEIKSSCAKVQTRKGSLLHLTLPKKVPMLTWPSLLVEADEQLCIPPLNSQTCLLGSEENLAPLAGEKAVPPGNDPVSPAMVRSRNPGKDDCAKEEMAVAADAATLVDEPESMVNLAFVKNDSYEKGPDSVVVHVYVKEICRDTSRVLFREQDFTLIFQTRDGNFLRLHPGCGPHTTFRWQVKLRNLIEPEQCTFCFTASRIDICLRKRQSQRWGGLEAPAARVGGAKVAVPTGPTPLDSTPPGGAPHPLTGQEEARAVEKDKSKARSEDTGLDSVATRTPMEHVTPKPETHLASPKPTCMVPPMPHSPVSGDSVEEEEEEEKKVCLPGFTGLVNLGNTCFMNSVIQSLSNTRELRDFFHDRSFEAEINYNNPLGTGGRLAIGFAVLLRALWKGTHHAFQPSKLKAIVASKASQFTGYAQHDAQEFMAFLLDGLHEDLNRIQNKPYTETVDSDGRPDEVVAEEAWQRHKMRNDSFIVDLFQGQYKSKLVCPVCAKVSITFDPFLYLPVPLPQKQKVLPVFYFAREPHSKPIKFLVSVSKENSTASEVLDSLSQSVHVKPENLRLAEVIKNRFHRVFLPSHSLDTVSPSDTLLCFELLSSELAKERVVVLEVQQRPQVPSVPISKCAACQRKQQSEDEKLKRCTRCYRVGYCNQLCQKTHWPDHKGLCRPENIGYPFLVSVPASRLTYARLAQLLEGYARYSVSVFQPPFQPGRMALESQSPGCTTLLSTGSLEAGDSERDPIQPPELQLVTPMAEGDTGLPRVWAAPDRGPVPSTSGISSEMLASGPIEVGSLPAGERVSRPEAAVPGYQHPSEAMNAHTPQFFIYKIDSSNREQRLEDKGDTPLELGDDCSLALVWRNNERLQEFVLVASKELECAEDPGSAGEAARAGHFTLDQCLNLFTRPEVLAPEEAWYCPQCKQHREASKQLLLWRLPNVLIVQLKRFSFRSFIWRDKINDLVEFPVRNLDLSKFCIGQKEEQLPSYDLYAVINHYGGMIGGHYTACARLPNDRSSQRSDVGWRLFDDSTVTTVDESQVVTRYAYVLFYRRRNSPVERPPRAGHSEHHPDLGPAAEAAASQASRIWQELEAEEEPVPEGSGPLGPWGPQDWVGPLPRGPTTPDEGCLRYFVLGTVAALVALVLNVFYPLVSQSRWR
Summary of the method: (§1)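 HEK293T lysate in Tris/CHAPS/IGEPAL buffer with protease inhibitors (495 µg per sample) was given fragment at 200 µM or vehicle for 3 h, in triplicate. It then received Biotin-Ahx-Ub-VS at 0.5 µM final for 1 h. Labelled DUBs were NeutrAvidin-enriched, digested with LysC and trypsin, and run by diaPASEF LC-MS/MS. Values are average log2 fragment/vehicle ratios by unpaired t-test on global-median-normalised Spectronaut quantities of proteins with ≥2 unique peptides.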

USP22 = biological target: T2, USP22 (UniProt Q9UPT9)
T2 sequence (whole entry): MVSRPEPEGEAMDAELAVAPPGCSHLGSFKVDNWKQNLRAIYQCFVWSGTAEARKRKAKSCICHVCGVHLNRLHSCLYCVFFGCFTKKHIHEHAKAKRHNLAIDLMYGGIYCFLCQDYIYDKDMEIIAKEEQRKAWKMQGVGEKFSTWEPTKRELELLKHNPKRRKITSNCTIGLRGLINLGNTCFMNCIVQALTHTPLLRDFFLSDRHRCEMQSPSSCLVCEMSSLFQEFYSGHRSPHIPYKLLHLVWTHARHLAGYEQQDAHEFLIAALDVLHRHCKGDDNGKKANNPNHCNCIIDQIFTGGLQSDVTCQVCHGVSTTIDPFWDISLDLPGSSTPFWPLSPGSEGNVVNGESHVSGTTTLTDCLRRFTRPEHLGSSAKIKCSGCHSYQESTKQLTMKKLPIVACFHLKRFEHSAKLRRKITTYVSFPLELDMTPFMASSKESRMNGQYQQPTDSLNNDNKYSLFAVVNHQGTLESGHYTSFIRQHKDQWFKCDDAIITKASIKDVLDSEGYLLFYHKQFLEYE
Summary of the method: as §1

USP24 = USP24 (UniProt Q9UPU5)
Sequence of USP24 (Q9UPU5 whole entry): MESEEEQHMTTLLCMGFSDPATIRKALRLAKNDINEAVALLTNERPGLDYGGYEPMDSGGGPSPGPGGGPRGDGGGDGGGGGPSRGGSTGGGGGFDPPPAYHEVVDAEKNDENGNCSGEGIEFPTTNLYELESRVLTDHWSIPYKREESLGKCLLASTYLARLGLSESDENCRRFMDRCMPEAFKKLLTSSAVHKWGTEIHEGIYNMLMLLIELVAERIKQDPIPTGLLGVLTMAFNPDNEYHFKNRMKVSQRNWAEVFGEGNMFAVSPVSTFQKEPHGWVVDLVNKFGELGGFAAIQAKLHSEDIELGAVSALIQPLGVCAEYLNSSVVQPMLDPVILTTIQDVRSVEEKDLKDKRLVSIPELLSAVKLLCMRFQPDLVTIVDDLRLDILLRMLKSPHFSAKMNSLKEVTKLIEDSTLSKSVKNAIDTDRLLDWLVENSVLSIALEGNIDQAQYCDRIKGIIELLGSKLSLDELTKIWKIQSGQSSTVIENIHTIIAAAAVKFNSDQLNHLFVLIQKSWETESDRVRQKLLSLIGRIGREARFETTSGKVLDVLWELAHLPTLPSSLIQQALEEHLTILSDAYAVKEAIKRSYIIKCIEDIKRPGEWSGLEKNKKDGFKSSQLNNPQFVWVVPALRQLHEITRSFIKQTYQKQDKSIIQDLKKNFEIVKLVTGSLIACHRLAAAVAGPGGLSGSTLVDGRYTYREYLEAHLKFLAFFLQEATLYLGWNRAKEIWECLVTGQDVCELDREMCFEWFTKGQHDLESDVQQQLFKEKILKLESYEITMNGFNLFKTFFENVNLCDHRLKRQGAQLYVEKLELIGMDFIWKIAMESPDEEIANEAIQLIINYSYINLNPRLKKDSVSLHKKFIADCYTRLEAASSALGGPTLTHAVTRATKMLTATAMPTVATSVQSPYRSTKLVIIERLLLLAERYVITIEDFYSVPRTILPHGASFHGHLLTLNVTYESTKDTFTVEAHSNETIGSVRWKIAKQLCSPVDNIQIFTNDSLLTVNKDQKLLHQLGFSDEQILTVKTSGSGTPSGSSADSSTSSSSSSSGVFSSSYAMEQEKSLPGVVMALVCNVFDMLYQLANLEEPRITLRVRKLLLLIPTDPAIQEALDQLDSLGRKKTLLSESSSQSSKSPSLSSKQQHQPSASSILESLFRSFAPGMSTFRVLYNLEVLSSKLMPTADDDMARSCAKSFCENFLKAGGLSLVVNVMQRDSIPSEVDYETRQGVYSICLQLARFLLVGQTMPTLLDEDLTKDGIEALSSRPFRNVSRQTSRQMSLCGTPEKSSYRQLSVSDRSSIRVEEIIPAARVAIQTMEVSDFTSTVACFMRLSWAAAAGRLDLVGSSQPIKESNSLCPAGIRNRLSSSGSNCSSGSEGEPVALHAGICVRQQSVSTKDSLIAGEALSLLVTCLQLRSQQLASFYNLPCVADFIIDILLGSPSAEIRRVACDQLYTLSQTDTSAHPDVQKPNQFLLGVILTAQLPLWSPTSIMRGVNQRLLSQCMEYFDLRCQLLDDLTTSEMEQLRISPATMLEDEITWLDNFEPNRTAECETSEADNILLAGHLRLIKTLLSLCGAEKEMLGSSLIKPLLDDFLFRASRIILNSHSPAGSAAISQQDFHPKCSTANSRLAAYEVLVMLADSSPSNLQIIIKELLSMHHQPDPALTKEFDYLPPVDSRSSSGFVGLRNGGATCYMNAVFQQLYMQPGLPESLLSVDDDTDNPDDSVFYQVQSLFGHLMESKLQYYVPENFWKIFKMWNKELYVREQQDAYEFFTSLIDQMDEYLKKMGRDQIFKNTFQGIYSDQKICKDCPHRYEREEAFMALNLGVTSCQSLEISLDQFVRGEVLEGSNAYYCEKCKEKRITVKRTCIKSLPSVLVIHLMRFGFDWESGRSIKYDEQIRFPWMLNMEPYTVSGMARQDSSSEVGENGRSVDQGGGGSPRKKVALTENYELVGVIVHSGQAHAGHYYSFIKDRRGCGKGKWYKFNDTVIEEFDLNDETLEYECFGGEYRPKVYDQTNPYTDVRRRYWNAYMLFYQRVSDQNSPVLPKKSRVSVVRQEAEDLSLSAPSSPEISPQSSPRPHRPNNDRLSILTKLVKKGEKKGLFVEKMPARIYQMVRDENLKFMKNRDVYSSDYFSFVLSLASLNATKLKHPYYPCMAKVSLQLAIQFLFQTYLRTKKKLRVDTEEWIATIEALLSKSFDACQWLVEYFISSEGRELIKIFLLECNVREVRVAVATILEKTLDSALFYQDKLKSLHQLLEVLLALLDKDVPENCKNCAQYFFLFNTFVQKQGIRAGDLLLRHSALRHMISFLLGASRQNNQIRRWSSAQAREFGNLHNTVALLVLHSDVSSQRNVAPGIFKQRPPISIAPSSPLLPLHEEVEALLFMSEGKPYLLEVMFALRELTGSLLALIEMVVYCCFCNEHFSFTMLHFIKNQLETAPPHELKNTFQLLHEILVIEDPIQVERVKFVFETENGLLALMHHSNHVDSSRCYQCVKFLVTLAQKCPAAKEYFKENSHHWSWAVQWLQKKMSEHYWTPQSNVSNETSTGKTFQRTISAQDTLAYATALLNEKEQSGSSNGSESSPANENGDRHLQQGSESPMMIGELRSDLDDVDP
Summary of the method: as §1

USP25 = biological target: T3, USP25 (UniProt Q9UHP3)
T3 sequence (whole entry): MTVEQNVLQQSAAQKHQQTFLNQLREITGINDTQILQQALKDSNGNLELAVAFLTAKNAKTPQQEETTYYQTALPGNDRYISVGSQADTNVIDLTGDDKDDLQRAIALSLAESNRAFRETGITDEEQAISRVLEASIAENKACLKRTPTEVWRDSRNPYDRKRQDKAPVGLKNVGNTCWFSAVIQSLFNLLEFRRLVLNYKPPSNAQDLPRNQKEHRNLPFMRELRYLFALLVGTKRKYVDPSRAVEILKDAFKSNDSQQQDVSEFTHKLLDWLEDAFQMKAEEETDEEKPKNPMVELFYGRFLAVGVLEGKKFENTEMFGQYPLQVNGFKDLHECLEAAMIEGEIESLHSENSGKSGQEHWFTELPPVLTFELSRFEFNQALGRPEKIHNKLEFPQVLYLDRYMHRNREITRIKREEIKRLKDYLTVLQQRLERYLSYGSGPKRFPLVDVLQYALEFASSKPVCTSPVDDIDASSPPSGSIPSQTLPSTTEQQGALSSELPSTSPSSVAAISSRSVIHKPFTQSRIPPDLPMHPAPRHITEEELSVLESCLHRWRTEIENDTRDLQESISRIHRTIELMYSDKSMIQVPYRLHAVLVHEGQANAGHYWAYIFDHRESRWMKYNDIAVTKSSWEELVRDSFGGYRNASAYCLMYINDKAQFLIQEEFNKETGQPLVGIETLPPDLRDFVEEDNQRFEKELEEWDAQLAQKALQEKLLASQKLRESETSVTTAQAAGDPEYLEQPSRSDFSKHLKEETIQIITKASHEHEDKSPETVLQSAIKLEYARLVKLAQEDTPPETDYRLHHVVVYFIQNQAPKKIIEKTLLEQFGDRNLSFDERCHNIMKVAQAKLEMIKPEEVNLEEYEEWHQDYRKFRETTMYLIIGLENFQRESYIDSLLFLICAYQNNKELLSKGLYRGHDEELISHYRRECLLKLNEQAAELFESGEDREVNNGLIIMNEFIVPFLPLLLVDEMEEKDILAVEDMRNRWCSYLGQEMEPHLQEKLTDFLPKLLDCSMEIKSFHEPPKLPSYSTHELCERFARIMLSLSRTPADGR
Summary of the method: as §1

USP28 = biological target: T4, USP28 (UniProt Q96RU2)
T4 sequence (whole entry): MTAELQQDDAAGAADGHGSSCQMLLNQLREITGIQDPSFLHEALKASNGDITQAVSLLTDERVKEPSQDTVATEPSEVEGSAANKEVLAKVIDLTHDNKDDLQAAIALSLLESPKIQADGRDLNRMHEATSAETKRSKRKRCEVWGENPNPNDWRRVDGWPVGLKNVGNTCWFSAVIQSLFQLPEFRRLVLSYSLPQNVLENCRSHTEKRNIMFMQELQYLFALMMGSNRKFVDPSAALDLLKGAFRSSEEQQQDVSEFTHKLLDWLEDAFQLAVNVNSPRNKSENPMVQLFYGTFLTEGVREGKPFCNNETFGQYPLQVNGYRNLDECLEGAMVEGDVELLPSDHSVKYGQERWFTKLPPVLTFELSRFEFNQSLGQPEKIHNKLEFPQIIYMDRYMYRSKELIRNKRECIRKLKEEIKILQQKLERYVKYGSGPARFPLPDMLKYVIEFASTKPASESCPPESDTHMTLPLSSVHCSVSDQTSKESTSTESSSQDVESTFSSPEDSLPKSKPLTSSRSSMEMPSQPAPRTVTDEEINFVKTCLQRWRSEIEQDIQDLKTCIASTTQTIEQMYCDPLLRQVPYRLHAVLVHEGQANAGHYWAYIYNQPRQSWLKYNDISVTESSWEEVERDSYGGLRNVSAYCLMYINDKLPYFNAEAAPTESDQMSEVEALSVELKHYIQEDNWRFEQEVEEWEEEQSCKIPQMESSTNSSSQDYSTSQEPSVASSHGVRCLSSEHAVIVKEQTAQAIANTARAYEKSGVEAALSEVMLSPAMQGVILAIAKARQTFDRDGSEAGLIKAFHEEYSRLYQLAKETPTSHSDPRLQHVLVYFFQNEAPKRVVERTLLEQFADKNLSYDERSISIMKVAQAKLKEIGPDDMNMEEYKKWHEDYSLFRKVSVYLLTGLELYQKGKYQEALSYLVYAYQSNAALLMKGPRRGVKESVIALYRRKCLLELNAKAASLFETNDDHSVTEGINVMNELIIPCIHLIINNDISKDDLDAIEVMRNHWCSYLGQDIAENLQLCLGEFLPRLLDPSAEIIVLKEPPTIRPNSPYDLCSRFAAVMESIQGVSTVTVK
Summary of the method: as §1

Measured: log2 ratio of Biotin-Ahx-Ub-VS probe labelling

Cc1ccc(C)c(Oc2ccc(CNC(=O)CCl)cn2)c1.Cl
inactive: USP19 -0.382 | USP22 -0.856 | USP24 -0.83 | USP25 -0.627 | USP28 -0.765
